Among all 360,000 compounds or so, about 7,500 (2.1%) were called active. Roughly 8% stayed inconclusive and do not appear here. The full list was thinned out, with actives kept by preference. Where a structure was tested more than once in an assay, its records may differ in their call. Values without a mark were called inactive. Calls come from the whole dose curve; as a rule, active = well fitted cell-killing curve with a large enough effect; inconclusive = small, poorly fitted or top-dose-only effect, or effect the other way, or another doubt; inactive = no such curve, though single readings can be large or run the other way.
Experiment: qHTS for induction of synthetic lethality in tumor cells producing 2HG: qHTS for the HT-1080-IDH1KD cell line
Conditions: HT-1080 IDH1 knockdown viability, ATP luminescence, 48 h; series mostly up to 46.1 µM; activity, negative = toxicity: at the top concentration
Description: Unbiased genomic sequencing for 22 glioma genomes found recurrent mutation of IDH1 on chromosome 2q33, a gene encoding the cytosolic isoform of IIDH1 associated with the tri-carboxylic acid cycle (TCA) that catalyzes the oxidative decarboxylation of isocitrate, yielding alpha-ketoglutarate and CO2 via NADP+ to NADPH conversion. Subsequent studies confirmed the recurrent IDH mutations in up to 70% of secondary gliomas and in 10% of AML cases. In addition, the somatic mutation of cancer-associated IDH1 is a point mutation resulting in various amino-acid substituents at Arginine132 (IDH1 R132), a key residue found in the enzyme's active site that when mutated, results in the loss-of-function in metabolizing isocitrate but confers a gain-of-function to produce the oncometabolite 2-hydroxyglutarate (2HG). This in effect defines IDH1 as an oncogene and provides an extraordinary opportunity to discover chemical probes against mutant IDH1 that may translate into much needed new therapies for glioma and AML patients.
This assay aims to perform a synthetic-lethal screen for chemical probes specific for 2HG-producing tumor cells using matched paired cell lines (1) HT-1080-NT fibrosarcoma cell line that overproduces 2HG and (2) HT-1080-IDH1KD cell line which has IDH1 expression knocked-down. Desirable compounds are toxic to the NT fibrosarcoma cell line but not to the IDH1KD cell line. The data in this AID corresponds to the results of the qHTS against the HT-1080 IDH1KD cell line.
[1] Dang L, Jin S, Su SM. IDH mutations in glioma and acute myeloid leukemia. Trends of Mol Med. 2010; 16(9): 387-97.
[2] Dang L et al. Cancer-associated IDH1 mutations produce 2-hydroxyglutarate. Nature. 2010; 465(7300):966.
Molecular Libraries Probe Production Centers Network [MLPCN]
NIH Chemical Genomics Center [NCGC]
Assay Submitter (PI): Lenny Dang Ph.D., Agios Pharmaceuticals
Suspensions of trypsinized HT-1080-IDH1KD cells were dispensed into white, tissue culture-treated, solid 1536-well plates at 5uL/well (750 cells/well final concentration) in RPMI medium supplemented with 5% FBS. Plates were incubated at 37 degrees C for 2 hours, after which 23 nL of compounds or DMSO were delivered to each well using a pin tool. Plates were then incubated at 37 degrees C for an additional 48 hours. CellTiter-Glo viability reagent (Promega) was dispensed into wells (2.5uL/well) and incubated at room temperature for 10 minutes. The plates were measured on a PerkinElmer ViewLux plate reader for luminescent signal (clear filter, 1 sec exp.). DMSO-treated control wells and media-only (no cells) control wells were used to normalize %Activity of identified toxic compounds; DMSO-treated wells corresponded to 0%Activity (100% viability), while media-only controls were used to normalize 100%Activity (0% viability). To minimize variability between cell lines, both HT-1080-NT and HT-1080-IDH1KD lines were dispensed and treated with identical compound series in single batches.
Concentration-response curves were fitted to the signals arising from the resulting luminescence. The concentration-effect curves were then classified based on curve quality (r2), response magnitude and degree of measured activity, and compounds were subsequently categorized based on their curve class.
Potency is the fitted concentration of half-maximal effect.

| SMILES | Potency | activity, negative = toxicity |
| --- | --- | --- |
| NC(=O)Nc1cccc(C(F)(F)F)c1 | – | 0.786% |
| CC1C(=O)OC2CCN3CC=C(COC(=O)C(C)(O)C1(C)O)C23 (stereo not given) | – | 6.77% |
| C[C@H]1CN([C@@H](C)CO)C(=O)CCCn2nncc2CO[C@H]1CN(C)C(=O)Oc1ccccc1 | – | -2.35% |
| CN1C2C=C(N(C(=O)c3ccc(Cl)cc3)c3ccccc3)CC1CC2 (stereo not given) | – | -4% [at 9.24 µM] |
| O=C1NC(=O)N(Cc2ccco2)C(=O)/C1=C\c1ccc(-c2ccc(F)cc2)o1 | 18.4 µM (active) | – |
| CCC1(CC(C)c2ccccc2)C(=O)NC(=O)NC1=O (stereo not given) | – | 5% |
| C[C@]12CCC3C(CC[C@H]4C[C@@H](O)CC[C@]34C)C1C[C@@H](O)[C@H]2O (stereo not given in full) | – | 7.01% |
| COC(=O)C[C@H]1CC[C@H]2NC[C@@H](O)COC[C@@H]2O1 | – | 22.5% |
| C[C@]12CC[C@H](O)C[C@H]1CC[C@@H]1C2CC[C@]2(C)[C@@H](C3=CC(=O)OC3)[C@@H](O)C[C@]12O (stereo not given in full) | 3.66 µM (active) | – |
| O=c1c2ccccc2nc(CBr)n1-c1ccc(Cl)cc1 | – | -6.41% |
| Cc1ccc(-c2nc3ccccc3c(=O)n2-c2ccc(Br)cn2)cc1 | – | 22.6% |
| O=C1NC(=O)C(CCOc2ccccc2)(CCc2ccccc2)C(=O)N1 | – | 3.48% |
| CCC(C)(O)C(=O)OC1C(=O)OC2CC3C(C)=CC(=O)C(O)C3(C)C3C4(O)OCC23C1C(C)C4O (stereo not given) | 0.0411 µM (active) | – |
| Cc1nc2nc(C)c(CCC(=O)N3CCC4(CC3)OCCO4)c(C)n2n1 | – | 15.2% |
| CC(=O)NCC1=C(c2ccc3ccccc3c2)C[C@@H]2CC[C@H]1N2Cc1ccco1 | – | 0.901% |
| CCN1C(=O)NC(=O)C2(CCCC2)C1=O | – | 0.17% |
| CCCCCCCCCCCCn1ccc(=N)cc1 | 1.84 µM (active) | – |
| CCN1CC2C3CCC(C)(O3)C2C1 (stereo not given) | – | 13% |
| CCOc1ccc(-c2cc(C)[n+](CCN(CC)CC)c(-c3ccc(OCC)cc3)c2)cc1 | 5.17 µM (active) | – |
| COc1cc(Cn2c(N)c(C(=O)NCc3ccco3)c3nc4ccccc4nc32)cc(OC)c1OC | 8.91 µM (active) | – |
| CNC(=O)Nc1ccc(C(O)(C(=O)OC)C(F)(F)F)cc1 (stereo not given) | – | 3.8% |
| COC(=O)C1=C(c2ccccc2)C[C@@H]2CC[C@H]1N2C(=O)NCc1ccco1 | – | 10.2% |
| CCCOC(=O)C1C2c3ccccc3C(c3ccccc32)C1C(=O)O (stereo not given) | – | 16.8% |
| COc1ccc2c3c1O[C@H]1C[C@@H](O)C=C[C@@]31CCN(C)C2 | 5.8 µM (active) | – |
| CC(=O)Nc1ccccc1C(=O)OCC(=O)c1cccc2ccccc12 | – | 4.55% |
| COC(=O)C1=C(c2ccc(OCc3ccccc3)cc2)C[C@@H]2CC[C@H]1N2C(=O)NCc1cccc(F)c1 | – | -15% |
| CC1CC=CCC12C(=O)NC(=S)NC2=O (stereo not given) | – | 12.1% |
| C[C@H]1CN([C@@H](C)CO)C(=O)CCCn2nncc2CO[C@H]1CN(C)C(=O)Oc1cccc2ccccc12 | – | 10.6% |

| SMILES | Potency | activity, negative = toxicity |
| --- | --- | --- |
| C=C(C)C1(CCCC)C(=O)NC(=S)NC1=O | – | 22.4% |
| COC1C(O)C(C)OC(OC2CCC3(C=O)C(CCC4C3CCC3(C)C(C5=CC(=O)OC5)CCC43O)C2)C1O (stereo not given) | 0.0184 µM (active) | – |
| c1ccc(C(CN2CCCCC2)c2ccccc2)cc1 | – | 14.8% |
| CNC(=O)O/N=C(\N)Cc1csc2ccccc12 | – | -5.52% |
| Cc1ccc(-n2c(O)c(C=NCC3CCCO3)c(=O)[nH]c2=O)c(C)c1 (stereo not given) | – | 5.18% |
| COc1ccc(NC(=O)N2Cc3ccccc3-n3nncc3C2)cc1 | – | 14% |
| CCn1cc(CN2CCCC(C(=O)c3cccc(C(F)(F)F)c3)C2)cn1 (stereo not given) | – | 5.48% |
| COc1cccc(OC)c1C(=O)NC(=S)N1C[C@H]2C[C@H](C1)c1cccc(=O)n1C2 | – | 6.67% |
| CC1([N+](=O)[O-])COP(=O)(Nc2ccc(F)cc2)OC1 (stereo not given) | – | 2.49% |
| CC(CC(C#N)(c1ccccc1)c1ccccc1)N1CCCCC1 (stereo not given) | – | 7.07% |
| CCN1C(=O)C(=Cc2c(C)n(CC(=O)NCC3CCCO3)c3ccccc23)C(=O)N(CC)C1=S (stereo not given) | – | -8.26% |
| O=P(OC1=CCCCC1)(c1ccccc1)c1ccccc1 | – | -14.1% |
| CSc1ccc(C(=O)C2CCCN(Cc3ccn[nH]3)C2)cc1 (stereo not given) | – | 13.8% |
| COc1cccc(C(c2nnnn2-c2ccc3c(c2)OCCO3)N2CCC3(CC2)C(=O)NCN3c2ccccc2)c1OC (stereo not given) | 16.4 µM (active) | – |
| C[C@]12CCC3C(CC[C@H]4C[C@@H](O)CC[C@]34C)C1CC[C@@H]2O (stereo not given in full) | – | -4.31% |
| CC12CCC3C(CCC4CC(=O)CCC43C)C1CC(=NO)C2=O (stereo not given) | – | -6.65% |
| O=[N+]([O-])c1ccc(Cl)c(Cl)c1 | – | 24.3% |
| CC(=O)OC1C2(CC3N4C(=O)C5(CO)SSC4(CC31O)C(=O)N5C)OC(C)C(C)(C)C2=O (stereo not given) | 0.58 µM (active) | – |
| CC1=CC(=Cc2sc3ccccc3[n+]2C)C=C(C)O1 | 10.3 µM (active) | – |
| CCOC(=O)CNC(=O)N1Cc2cc(N3CCCCC3)ccc2-n2nncc2C1 | – | 15.5% |
| C[C@]12CCC3C(CC[C@H]4[C@H](O)[C@H](O)CC[C@]34C)C1CC[C@@H]2O (stereo not given in full) | – | 7.82% |
| O=C1C2CCN(CC2)C1(CO)CO | – | 9.29% |
| COc1ccc(C2C=C(C)Oc3c2c(=O)oc2ccccc32)cc1OC (stereo not given) | – | -5.45% |
| O=C(NC1CCCCC1)N1Cc2cc(N3CCCCC3)ccc2-n2nncc2C1 | – | 13.2% |
| C[C@]12CCC3C(CC[C@H]4[C@H](O)[C@H](O)CC[C@]34C)C1CCC2=O (stereo not given in full) | – | 1.29% |
| CC(=O)C1(O)CCC2C3CCC4=C(Cl)C(=O)CCC4(C)C3CCC21C (stereo not given) | – | -28.9% |
| CC(=O)Cc1ccc(OC(C)C)cc1 | – | 22.5% |
